# CYP2C19 activ: increases human CYP2C19 enzyme activity | P33261 | recombinant CYP2C19, luciferin-H EGE luminescence; hits give high values; 0 = fully inhibited enzyme, 1 = untreated enzyme | activation factor at 5 µM | 96,000 tested, under 10 active | AID 1025;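 active means activation factor of at least 2 at 5 µM in the primary screen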;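 further: 0 = wells with 2.5 mM tranylcypromine and 1 = vehicle-only wells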
# CYP2C9 inhib: human CYP2C9 inhibition; 96,000 compounds, 20% hits; inhibition, % at 5 µM; CYP2C9 Supersomes, luciferin-H conversion, luminescence; AID 777; P11712;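 active means blocking of liver enzyme CYP2C9 beyond about 50% at 5 µM, limit read from the data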
# Target sequence (P11712 whole entry, looked up): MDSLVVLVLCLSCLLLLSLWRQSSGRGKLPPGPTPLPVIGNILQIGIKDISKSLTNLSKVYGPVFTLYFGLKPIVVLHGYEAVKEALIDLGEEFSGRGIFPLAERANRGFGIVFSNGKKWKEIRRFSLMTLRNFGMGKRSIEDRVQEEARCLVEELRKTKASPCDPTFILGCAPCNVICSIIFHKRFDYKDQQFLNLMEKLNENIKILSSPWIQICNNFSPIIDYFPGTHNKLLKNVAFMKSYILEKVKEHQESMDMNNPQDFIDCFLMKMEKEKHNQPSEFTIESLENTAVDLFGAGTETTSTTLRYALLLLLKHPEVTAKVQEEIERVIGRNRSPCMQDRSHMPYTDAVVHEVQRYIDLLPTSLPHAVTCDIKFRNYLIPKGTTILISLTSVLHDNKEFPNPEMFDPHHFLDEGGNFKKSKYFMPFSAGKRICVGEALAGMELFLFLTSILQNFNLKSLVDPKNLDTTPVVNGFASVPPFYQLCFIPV
# MRP reversal: compounds reversing MRP-mediated drug resistance. 85,000 compounds, 0.04% hits. H69AR cells + 2 uM doxorubicin, CellTiter-Glo, 72 h. differential viability (reversal), % at 10 µM;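 active means viability drop by adding the cancer drug above about 55%, with treated viability meeting a 40% cutoff, limit read from the data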;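 further: viability without doxorubicin minus viability with 2 µM doxorubicin for each compound; larger differential means the compound sensitizes cells more to doxorubicin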
# MRP-1 activ: MRP-1 activation; AID 799; viability increase, % at 10 µM; H69AR cells + doxorubicin, viability rescue, CellTiter-Glo; 140,000 compounds, 0.61% hits;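 active means viability gain under doxorubicin at or above a set limit, the compound median plus 3 SD, cut at about 4.7% in these data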;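 further: MRP-1 overexpressing cells given doxorubicin 25 µM after compound pretreatment; 18-22 h compound pretreatment then 72 h with doxorubicin before readout; 0% = doxorubicin-only wells and 100% = vehicle-treated cells without doxorubicin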
# CYP2C9 act: CYP2C9 (human) activation; P11712; recombinant CYP2C9, luciferin-H conversion, luminescence; hits give high values; factor 1 = untreated enzyme, 0 = blocked; activation factor at 5 µM; 96,000 compounds, 1.4% hits;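 active means activation factor of 2 or more for CYP2C9 at a 5 µM dose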;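 further: 0 = sulfaphenazole-blocked wells and 1 = vehicle-only wells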
# CYP2C19 inhib: human CYP2C19 inhibition; CYP2C19 Supersomes, luciferin-H EGE luminescence, 30 min; P33261; inhibition, % at 5 µM; 96,000 compounds, 21% hits;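 active means CYP2C19 inhibition above a set limit at 5 µM in the primary screen, cut at about 50% in these data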;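 further: plate controls were negative control wells for no effect and 2.5 mM tranylcypromine positive control for full effect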
# * marks the source's active call; other numbers are inactive results; · = no result shown. Shown are actives, neighbours in structure and some others; about 21% of the full set was active somewhere.
SMILES,CYP2C19 activ,CYP2C9 inhib,MRP reversal,MRP-1 activ,CYP2C9 act,CYP2C19 inhib
CCCC1CCC(=C(C#N)C(N)=O)CC1 (configuration not stated),·,·,·,-2,·,·
Cc1cc(C)c(C2=NOC3C4CCC(C4)C23)c(C)c1 (configuration not stated),·,·,·,0,·,·
CCOC(=O)CNC(=O)C1c2ccccc2C(=O)N(c2ccc(OC)cc2)C1c1ccc(OC)cc1 (configuration not stated),0.8,20,-11,-3,0.8,20
Cc1nn(C(C)(C)C)c(N)c1-c1ccccc1,·,·,·,-1,·,·
Cc1ccc(-c2noc(CN(C(=O)c3cccs3)C(C)C)n2)cc1,0.6,74*,-5,1,0.3,45
CCc1c(C)sc(NC(=O)c2cc(-c3ccc(O)cc3)on2)c1C#N,1,-106,-10,-2,2.1*,-2
CCOC(=O)C1CCN(c2c(NCc3ccc(C(=O)NCCC(C)C)cc3)c(=O)c2=O)CC1,0.9,59*,0,-1,0.4,15
O=C(NCc1cccs1)c1ccc([N+](=O)[O-])cc1,·,·,·,-1,·,·
CC(C)(C)NC(=O)C(c1ccncc1)N(C(=O)Cn1nnc(-c2cccs2)n1)C1CCCCC1 (configuration not stated),0.3,76*,13,0,0.2,69*
CCOC(=O)c1c(-c2ccccc2)oc2ccc(OCC)cc12,·,·,·,-1,·,·
O=C1Nc2ccccc2CCC1Sc1nnc(-c2ccc(Cl)cc2)s1 (configuration not stated),·,·,26,6.6*,·,·
COC(=O)c1ccccc1NC(=O)C1COc2ccccc2O1 (configuration not stated),0.1,-32,0,0,1.3,90*
COc1ccc(S(=O)(=O)N2CCC(C(=O)NCc3ccco3)CC2)cc1,1.1,-82,20,-4,1.8,-8
Cc1noc(C)c1Cn1nc(C(=O)O)c2ccccc2c1=O,0.6,80*,7,-1,0.2,36
O=C(NC1CC2CCCC(C1)N2C(=O)NC1CCCCC1)c1ccccc1 (configuration not stated),1,0,19,2,1,2
COn1c(SCC(=O)N(C)C)nc2ccccc2c1=O,0.9,-12,3,0,1.1,13
COC(=O)c1ccccc1NC(=O)c1ccco1,0.9,-22,20,0,1.2,15
COc1ccc(-c2csc(N(CCc3ccc(OC)c(OC)c3)C(=O)COc3ccccc3)n2)cc1,0.6,68*,·,-3,0.3,38
O=C(c1cccs1)N(C(=O)c1cccs1)c1ccc(Br)cn1,0,99*,2,-5,0,100*
C/C(=N/NS(=O)(=O)c1ccc(F)cc1)c1ccc(NC(=O)c2ccc(C)o2)cc1,0.5,95*,·,-1,0.1,45
CCC(C)(C)NC(=O)c1cc([N+](=O)[O-])ccc1N1CCOCC1,·,·,·,-2,·,·
CCCCCn1c(CCNC(=O)c2cccs2)nc2ccccc21,0,92*,-6,-2,0.1,96*
CC(NC(=O)CN1C(=O)COc2ccccc21)c1ccccc1 (configuration not stated),0.1,-116,12,1,2.2*,89*
CCOC(=O)N1CCC(Nc2c(N3CCN(c4cccc(C(F)(F)F)c4)CC3)c(=O)c2=O)CC1,0.9,58*,3,-1,0.4,6
O=C1NC(=Nc2ccccc2)S/C1=C\c1cccn1-c1ccccc1,0.8,-67,·,0,1.7,18
SMILES,CYP2C19 activ,CYP2C9 inhib,MRP reversal,MRP-1 activ,CYP2C9 act,CYP2C19 inhib
CC1=C(C(=O)OCCOC(C)C)C(c2cc3c(cc2Br)OCO3)CC(=O)N1 (configuration not stated),0.2,65*,16,-3,0.3,80*
COc1ccc(-c2nc(NC(=O)CSc3nnc(C)s3)ns2)cc1,0.9,10,4,-2,0.9,10
c1coc(Cn2c(-c3ccco3)nc3ccccc32)c1,1,15,-4,-2,0.9,4
N#CC1=C2SCC(O)(c3ccccc3)N2C(=O)CC1c1ccccc1 (configuration not stated),0,99*,-24,-2,0,98*
Cc1ccc(-c2nn(CCC(=O)NCC3CCCO3)c(=O)c3ccccc23)cc1 (configuration not stated),0.7,54*,8,-5,0.5,32
CCOC(=O)N(C)c1ccc(C(O)(C(F)(F)F)C(F)(F)F)cc1,0.6,47,7,-1,0.5,39
COc1ccccc1NC(=O)C1=C(C)Nc2nc(CCCO)nn2C1c1ccc2c(c1)OCO2 (configuration not stated),0.6,59*,5,-3,0.4,40
Cc1nonc1OCC(C)(COc1nonc1C)NC(=O)c1ccccc1,·,·,1,-2,·,·
CC(C)NC(=O)c1ccccc1NC(=O)CCc1ccccc1,·,·,-4,-3,·,·
COC(=O)C(CCCCNC(=O)c1ccc([N+](=O)[O-])cc1)NC(=O)c1ccc([N+](=O)[O-])cc1 (configuration not stated),·,·,·,-1,·,·
CCCCn1c(SCc2cc(=O)n3ccsc3n2)nc2cc(C(=O)OC)ccc2c1=O,1,12,-1,·,0.9,-3
Cc1cccc(CN2C(=O)N/C(=C/c3ccc(C)s3)C2=O)c1,0.7,-48,·,-5,1.5,29
Cc1cccc(OCCCC(=O)N2CCCc3ccccc32)c1C,0.2,16,-21,0,0.8,83*
COc1ccc(Cl)c(Cn2c(NCCCO)nc3c2c(=O)n(C)c(=O)n3C)c1,1,7,-6,-2,0.9,2
NC(=O)CC[C@@H]1NC(=O)[C@@H]2CCCN2C(=O)c2cc([N+](=O)[O-])cc(I)c2NCCC[C@@H](C(N)=O)NC1=O,·,·,·,-1,·,·
Cc1cc(Br)ccc1OCCCCN1CCC(C)CC1,·,·,·,-5,·,·
O=C1CC(SC(=NCc2ccc3c(c2)OCO3)Nc2ccccc2)C(=O)N1 (configuration not stated),0,48,8,0,0.5,96*
Cc1ccc[n+](CC(=O)Nc2cc(C(F)(F)F)ccc2Cl)c1,0.9,-10,·,-1,1.1,15
COc1cc(S(=O)(=O)N(Cc2ccco2)C2CCCC2)ccc1-n1cnnn1,0,74*,·,-4,0.3,98*
Cc1csc(NC(=O)CSc2nc3ccccc3c(=O)[nH]2)n1,0.9,55*,6,-2,0.4,8
N#CCCn1c(C2CCCCC2)nc2ccccc21,1.2,-17,-4,-2,1.2,-18
O=C(Cn1ncc2c(=O)oc3ccccc3c21)Nc1nc2ccccc2s1,0.9,51*,-4,-2,0.5,12
CCCCOC(=O)NC1CCS(=O)(=O)C1 (configuration not stated),1.1,-21,14,0,1.2,-6
COc1ccc(NC(=S)NCCc2c[nH]c3ccc(OC)cc23)c(OC)c1,0.3,62*,·,-2,0.4,71*
O=C(COC(=O)c1cccc(NS(=O)(=O)c2ccc(F)c(F)c2)c1)NC(=O)NC1CCCCC1,·,·,·,-1,·,·
SMILES,CYP2C19 activ,CYP2C9 inhib,MRP reversal,MRP-1 activ,CYP2C9 act,CYP2C19 inhib
CCN(CC(=O)NC1CCS(=O)(=O)C1)S(=O)(=O)c1ccc(C)cc1C (configuration not stated),·,·,·,-1,·,·
CCc1nc2cc(Cl)c(Cl)cc2[nH]1,0.4,25,17,-3,0.8,59*
CC(C)Cc1cc(C(=O)NCCCN2CCOCC2)no1,·,·,6,·,·,·
COCCNC(=O)CSc1nc2cc(OC)c(OC)cc2c(=O)n1Cc1ccco1,0.7,83*,9,-3,0.2,28
Cc1ccnc(N2CCC(C(=O)Nc3ccc(Oc4ccccc4)cc3)CC2)n1,1,27,1,-2,0.7,0
N#CCSc1nnc(Cc2cccc3ccccc23)n1C1CCCCC1,0.4,45,-6,-1,0.6,57*

# Screening results as filed in PubChem.
